According to PubChem BioAssay (NCI):
About 83,000 compounds went through this panel and 20% of them were active in at least one assay; those are over-represented in the sample as a whole.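 Treatment: one concentration, 48 hours, 96-well format. Scoring: percent growth, with anything below 10 considered active.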 A number with no mark means an inactive call. The source made the active and inactive calls.

system: HL-60(TB) leukemia; assay: NCI-60 one-dose screen, 48 h (100 = growth as untreated, 0 = no growth, -100 = all killed); conditions: 10 µM unless noted

In order of falling growth:
1. CC(C)Cn1c2c(c(=S)[nH]c1=O)CCC2  107%
2. Cc1nn(-c2cc(=O)[nH]c3ccccc23)c(N)c1C#N  102%
3. Cc1ccc(C(=O)O)o1  101%
4. CN(C)CCOC(=O)Nc1ccc(Cl)cc1  100%
5. CCCn1nc(C(=O)N(C)Cc2ccccc2)c2c1CCC(N1CCc3ccccc31)C2 (stereo not given)  98%
6. Nc1nc(Nc2ccccc2)n[nH]1  97.7%
7. C(=C(\C1=NCCN1)n1ccc2ccccc21)/c1ccccc1  96.8%
8. COc1cc(Cl)cc(-c2nn(C(=O)NS(=O)(=O)c3ccc(Cl)cc3)cc2-c2ccncc2)c1  94.8%
9. COC(=O)C1NC(=S)N(c2ccc(Cl)cc2)C1/C=C/c1ccccc1 (stereo not given)  92.8%
10. CC(C)(C)c1cc(C=Nc2cccc(C(F)(F)F)c2)c(O)c(C(C)(C)C)c1  90.1%
11. O=C(Nc1cccc(Cn2c(=O)[nH]c3ccc(Oc4ncccn4)cc3c2=O)c1)c1cccc(F)c1  89.9%
12. Cc1ccc(S(=O)(=O)Oc2ccc(NC(=O)c3ccc(Cl)cc3)cc2)cc1  89.2%
13. COc1ccc(-c2nc(SCC(C)C)nc(Nc3ccccc3)c2C#N)cc1  88.6%
14. Cc1ccc(S(=O)(=O)N(CCc2ccc(Cl)cc2)S(=O)(=O)c2ccc(C)cc2)cc1  85.3%
15. O=C(N/N=C/c1ccc(Cl)cc1)c1ccccc1Nc1cccc(C(F)(F)F)c1  84.7%
16. O=C1/C(=C/c2ccc(F)cc2)C=C(c2ccccc2)N1CCc1ccccc1  81%
17. O=C(Nc1ccc(Nc2ccncc2)cc1)c1ccc(Nc2ccnc3ccc([N+](=O)[O-])cc23)cc1  79.9%
18. NCCn1cc(-c2nc(-c3c[nH]c4ncccc34)cs2)c2ccccc21  78.2%
19. CC/C(=C(\c1ccc(OCCN2CCCCCCC2)cc1)c1ccc(OC(=O)C2CCCCC2)cc1)c1ccc(Cl)cc1  77.8%
20. C=CCn1c(SCC(=O)Nc2ccc(C(=O)/C=C/c3ccc(Cl)cc3)cc2)nnc1-c1ccc(Br)cc1  76.2%
21. CC1(C)CC[C@]2(CO)CC[C@]3(C)[C@](O)([C@H](O)C[C@@H]4[C@@]5(C)CCCNC(C)(C)[C@@H]5CC[C@]43C)[C@@H]2C1  71%
22. O=C(/C(Cl)=N/O)c1ccc(-c2ccccc2)cc1  69.2%
23. COc1ccc(-c2cc(/C=C3\C(=O)Nc4ccc(Cl)cc43)[nH]n2)cc1OC  60.2%
24. O=C(Nc1ccc(-n2ccc3c(NC(=O)c4ccccc4)ncnc32)cc1)c1cccc(C(F)(F)F)c1  43.9%
25. Cc1[nH]n(-c2cccc(Cl)c2)c(=O)c1/C=C1\C=Nc2ccc(Br)cc21  38.5%
26. Cc1cc(C(=O)Nc2cc(Nc3ncccc3-c3ncnc4nc[nH]c34)ccc2F)cc(C(F)(F)F)c1  25.1%
27. COc1c(B(O)O)cccc1-c1cc(C)c2c(ccc3[nH]ncc32)n1  23.8%
28. N#CC1=C(N)Oc2c(ccc3cccnc23)C1c1ccccc1 (stereo not given)  13.3%
29. COc1cc(/C=C/C(=O)c2c(C)n([O-])c3ccc(Cl)cc3[n+]2=O)cc(OC)c1OC  12.7%
30. COc1ccc(-c2cc(C#N)c(NNC(C)=O)[nH]2)cc1  11.4%

`CCN(CC)CCN1c2nc3ccccc3cc2Sc2cc3ccccc3nc21` was tested, and the growth was -21.1% (active).
With `CCCCCCNc1nc(N2CCOCC2)c2[nH]c(NCCCCCC)nc2n1` the growth was -54.8% (active).
With `O=C1CCc2c(sc3[nH]c(=S)n(-c4cc(C(F)(F)F)cc(C(F)(F)F)c4)c(=O)c23)C1` the growth was -14.2% (active).
`CC[C@]1(O)CC2CN(CCc3c([nH]c4ccccc34)C(C(=O)OC)(c3cc4c(cc3OC)N(C=O)[C@H]3[C@@](O)(C(=O)OC)[C@H](OC(C)=O)[C@]5(CC)[C@@H]6C[C@@H]6CN6CC[C@]43[C@@H]65)C2)C1` (stereo not given in full) was tested, and the growth was 0.642% (active).
With `OC(c1cc2c(Cl)cc(Cl)cc2c2cc(C(F)(F)F)ccc12)C1CCCCN1` (stereo not given) the growth was -39.1% (active).
`CCOc1ccc(-n2cc(-c3ccc(N(C)C)cc3)[n+]3c2CCCCC3)cc1` was tested, and the growth was -0.266% (active).
For `O=C1C(=O)c2cccnc2-c2ncccc21`, the growth was -21% (active).
`CSc1ccc(N(C)c2nc(C)nc3c2CCC3)cc1` was tested, and the growth was -28.3% (active).
In the case of `C=C1C(=O)O[C@H]2[C@H]1CC/C(COC(=O)NCc1ccc(Cn3c(=O)sn(-c4ccc(C#N)cc4)c3=O)cc1)=C\CC[C@@]1(C)O[C@@H]21`, the growth is reported as -13.1% (active).
`CC1=C[C@@H]2c3c(c(O)c(O)c4oc5cc(O)cc(O)c5c(=O)c34)[C@@H](c3cc(O)c(O)c4oc5cc(O)cc(O)c5c(=O)c34)[C@@H]2C(C)(C)C1` was tested, and the growth was -3.85% (active).
